# High-throughput results from PubChem BioAssay.
# Hedgehog inh: blocks Sonic Hedgehog signaling; Shh-LIGHT2 Gli-luciferase reporter, 30 h; inhibition, % (no concentration beside the values); AID 2313; 2.1% of 22,000 active;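 active = mean inhibition across valid replicates above about 65%, limit read from the data; inconclusive = mean under the limit, yet half or more replicates past it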;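 also: pathway switched on by Shh-conditioned medium diluted 1 in 25 in low serum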
# MITF inh: inhibitors of MITF. AID 2240. TRPM1 promoter luciferase, luminescence, 24 h. inhibition, % (no concentration beside the values). 0.28% of 37,000 active; in the data active = inhibition above about 85%; inconclusive = no clear call, values can overlap the other calls; inactive = below about 68%;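 also: human melanocyte line stably carrying TRPM1 promoter luciferase reporter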
# NOMO-1 viab: STK33 inhibitor candidate reducing NOMO-1 cell viability | NOMO-1 AML viability, CellTiter-Glo luminescence, 72 h | inhibition, % (concentration not given with the values) | 7.5% of 37,000 active | AID 2330; in the data active = inhibition above about 80%; inconclusive = no clear call, values can overlap the other calls
# The depositor's hits bear a star; ? = inconclusive; nt = no result shown. Hits are enriched below; roughly 7.8% of the tested compounds scored in any of these assays.
SMILES,Hedgehog inh,MITF inh,NOMO-1 viab
Cn1c2ccccc2c2nnc(Sc3ccc4nsnc4c3[N+](=O)[O-])nc21,nt,19,?
Cn1nnnc1SCC(=O)Nc1ccc(I)cc1,nt,-26,12
COc1ccc(NC(=O)N(C)C[C@@H]2Oc3ccc(NS(=O)(=O)c4cn(C)cn4)cc3CC(=O)N([C@H](C)CO)C[C@H]2C)cc1,72*,-14,7
Cc1ccc(NC(=O)CSc2nnc(-c3ccc(Cl)c(Cl)c3)n2C)cc1C,nt,-17,2
C[C@H](CO)N1C[C@H](C)[C@H](CN(C)Cc2ccc(C(=O)O)cc2)Oc2ccc(NC(=O)Nc3ccc(C(F)(F)F)cc3)cc2C1=O,-47,-4,-15
COc1ccc(S(=O)(=O)Nc2cccc3c2O[C@H](CN(C)Cc2ccc(C(=O)Nc4ccccc4N)cc2)[C@@H](C)CN([C@@H](C)CO)C3=O)cc1,nt,41,129*
CCOc1ccc(C(Nc2cccnc2)c2cc(Cl)c3cccnc3c2O)cc1 (configuration not stated),nt,53,115*
C[C@H]1CN([C@@H](C)CO)C(=O)c2cccc(NS(=O)(=O)c3cn(C)cn3)c2O[C@@H]1CN(C)Cc1ccc2c(c1)OCO2,-68,-2,28
Cc1ccc2c(C)c(C(=O)Nc3sc4c(c3C(=O)NCC3CCCO3)CCC4)oc2c1 (configuration not stated),nt,-13,35
COC(=O)C(C(CO)Cc1ccc(O)c(OC)c1)C(O)c1ccc(O)c(OC)c1 (configuration not stated),5,14,108*
COc1ccc(NC(=O)Nc2ccc3c(c2)C(=O)N([C@H](C)CO)C[C@@H](C)[C@H](CN(C)Cc2ccc(C(F)(F)F)cc2)O3)cc1,nt,-5,49
Cc1ccc(S(=O)(=O)Nc2ccc3c(c2)C(=O)N([C@H](C)CO)C[C@@H](C)[C@H](CN(C)Cc2ccc(Oc4ccccc4)cc2)O3)cc1,50,12,84*
CC(C)=CCc1c(O)cc(O)c2c1OC(c1ccc(O)c(O)c1)CC2=O (configuration not stated),33,nt,nt
C[C@H](CO)N1C[C@H](C)[C@@H](CN(C)CC2CC2)Oc2c(NC(=O)CCCCCC(=O)Nc3ccccc3N)cccc2C1=O,nt,50,121*
Cc1ccc(S(=O)(=O)N(C)C[C@H]2Oc3c(NS(=O)(=O)c4cn(C)cn4)cccc3C(=O)N([C@H](C)CO)C[C@H]2C)cc1,8,1,11
C[C@@H]1CN([C@H](C)CO)C(=O)c2cccc(NC(=O)Nc3ccc(C(F)(F)F)cc3)c2O[C@H]1CN(C)Cc1ccc2c(c1)OCO2,20,63,104*
C[C@H]1CN([C@@H](C)CO)C(=O)Cc2cc(NC(=O)Nc3ccc(F)cc3)ccc2O[C@@H]1CN(C)Cc1ccc(Cl)c(Cl)c1,-14,31,96*
O=C(O)COc1ccc2occ(C(=O)c3ccccc3)c2c1,nt,-5,-8
COc1ccc(S(=O)(=O)N(C)C[C@H]2Oc3ccc(NC(=O)Nc4cccc5ccccc45)cc3CC(=O)N([C@@H](C)CO)C[C@@H]2C)cc1,-39,-4,-26
CC(C)NC(=O)N(C)C[C@@H]1Oc2ccc(NC(=O)C3CC3)cc2C(=O)N([C@H](C)CO)C[C@H]1C,-8,-4,-8
Cc1ccc(S(=O)(=O)NC(C)C(=O)Nc2cccc(C(F)(F)F)c2)cc1 (configuration not stated),nt,10,15
O=C(CSc1nc(SCC(=O)c2ccccc2)c2ccccc2n1)c1ccccc1,76*,5,41
C[C@H](CO)N1C[C@H](C)[C@@H](CN(C)S(=O)(=O)c2ccccc2)Oc2c(NC(=O)c3nc4ccccc4s3)cccc2C1=O,-16,-1,30
C=C(CO)C(=O)O[C@H]1CC(=C)[C@@H]2CC(=O)[C@H](C)[C@@H]2[C@H]2OC(=O)C(=C)[C@@H]21,40,31,107*
Cc1noc(C)c1S(=O)(=O)Nc1ccc2c(c1)C(=O)N([C@H](C)CO)C[C@@H](C)[C@H](CN(C)Cc1ccc(Oc3ccccc3)cc1)O2,28,4,31
SMILES,Hedgehog inh,MITF inh,NOMO-1 viab
COC(=O)c1ccc(C(=O)Nc2ccc(C(F)(F)F)cc2)nc1,-49,-38,15
O=C(c1ccc(Br)cc1)N1Cc2ccccc2NC1=S,5,-6,125*
S=C(NC1CCCCC1)C(=S)NC1CCCCC1,-22,-45,34
Cc1cc(C)c(C#N)c(SCC(=O)Nc2cc(C(F)(F)F)ccc2Cl)n1,nt,-6,-13
COc1ccc(NC(=O)Nc2ccc3c(c2)CC(=O)N([C@H](C)CO)C[C@H](C)[C@H](CN(C)S(=O)(=O)c2cccs2)O3)cc1,3,-11,20
C[C@@H]1CN([C@@H](C)CO)C(=O)Cc2cc(NC(=O)Nc3ccccc3)ccc2O[C@@H]1CN(C)Cc1ccc(Oc2ccccc2)cc1,52,45,78
CC(C)Cn1c(=S)[nH]c2ccccc2c1=O,-22,-5,37
CCOC(=O)CN(C#N)c1nc(C)cc(C)n1,nt,-7,35
C[C@@H]1CN([C@H](C)CO)C(=O)c2cc(NS(=O)(=O)c3ccccc3)ccc2O[C@H]1CN(C)Cc1ccc(Oc2ccccc2)cc1,42,9,73
C=C(C)[C@@H]1CC[C@]2(C(=O)O)CC[C@]3(C)[C@H](CCC4[C@]5(C)C(CC[C@]43C)[C@@](C)(CO)[C@@H](O)[C@@H]5C(=O)O)C12 (some centres not stated),-42,-14,9
CNC[C@@H]1Oc2ccc(NC(=O)Cc3ccccc3)cc2CC(=O)N([C@H](C)CO)C[C@H]1C,-20,-6,-21
C[C@H]1CN([C@@H](C)CO)C(=O)Cc2cc(NC(=O)CCCCCC(=O)Nc3ccccc3N)ccc2O[C@H]1CN(C)Cc1ccc(Oc2ccccc2)cc1,nt,49,140*
C[C@@H]1CCCCO[C@H](CN(C)CC2CCCCC2)[C@@H](C)CN([C@H](C)CO)C(=O)c2cc(NC(=O)Nc3ccc(C(F)(F)F)cc3)ccc2O1,37,-12,112*
Cc1cc(Cl)ccc1OCC(=O)Nc1ccccc1-c1nc2ccccc2s1,nt,23,22
Cc1ccc(S(=O)(=O)Nc2ccc3c(c2)CC(=O)N([C@H](C)CO)C[C@@H](C)[C@@H](CN(C)Cc2ccc(Cl)c(Cl)c2)O3)cc1,35,26,116*
N#CC(C(=O)Nc1ccccc1)=C1CCCC1,29,-34,5
